# Data reported in PubChem BioAssay.
# Calls of active or inactive are those of the source. Unless noted, how the calls were made is not given here.
# What was measured:
# [1] = compound effects on lung adenocarcinoma cell viability – A549, calcein-AM fluorescence, 48 h, basal, profiling panel (AID 1162); settings: higher = more signal; further: test concentration not given here
# [2] = compound effects on differentiated 3T3-L1 adipocyte viability – cell-based, 3T3-L1 adipocytes, calcein-AM fluorescence, 48 h, basal, profiling panel (AID 1163); settings: 3T3-L1 adipocytes viability, higher = more signal; further: test concentration not given here
# [3] = compound effects on hepatocellular carcinoma cell viability – HepG2, calcein-AM fluorescence, 48 h, basal, profiling panel (AID 1164); settings: higher = more signal; further: test concentration not given here
# [4] = compound effects on multiple myeloma cell viability – MM1S, calcein-AM fluorescence, 48 h, basal, profiling panel (AID 1165); settings: higher = more signal;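 further: viability of MM1S multiple myeloma cells under basal unstimulated conditions; test concentration not given here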
# [5] = calcein-AM signal in unstimulated myeloma cells – cell-based, calcein-AM fluorescence, 48 h, PK04 Diversity Set, profiling panel (AID 1166); settings: RPMI8226 myeloma viability, higher = more signal;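 further: cells grown under basal conditions without added stimulus; test concentration not given here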
# [6] = JC-1 mitochondrial signal, unstimulated HepG2 cells – cell-based, JC-1 fluorescence, 24 h, 100 nL compound, profiling panel (AID 1167); settings: HepG2 mitochondrial potential, higher = more signal; further: test concentration not given here
# [7] = JC-1 mitochondrial signal, unstimulated adipocytes – cell-based, JC-1 fluorescence, 3T3-L1 adipocytes, 24 h, 100 nL compound, profiling panel (AID 1168); settings: JC-1 mitochondrial fluorescence, higher = more signal, called active from +8 up or from −8 down; further: test concentration not given here
# [8] = JC-1 mitochondrial signal, unstimulated myeloma cells – cell-based, JC-1 fluorescence, RPMI8226, 24 h, 100 nL compound, profiling panel (AID 1169); settings: JC-1 mitochondrial potential fluorescence, higher = more signal; further: test concentration not given here
# [9] = JC-1 mitochondrial signal, unstimulated MM1S myeloma – cell-based, JC-1 fluorescence, 24 h, 100 nL compound, profiling panel (AID 1170); settings: MM1S mitochondrial potential, higher = more signal; further: test concentration not given here
# [10] = resazurin metabolic signal in A549 cells – cell-based, resazurin fluorescence, 24 h, PK04 Diversity Set, profiling panel (AID 1171); settings: A549 viability, higher = more signal, called active from +8 up or from −8 down; further: test concentration not given here
# [11] = resazurin metabolic signal in HepG2 cells – cell-based, resazurin fluorescence, 24 h, PK04 Diversity Set, profiling panel (AID 1172); settings: HepG2 viability, higher = more signal; further: test concentration not given here
# [12] = budding yeast growth changes without added modifier – OD600, strain BY4716, 24 h, basal condition, primary screen (AID 1173); settings: S. cerevisiae BY4716 growth, OD600, 24 h; higher = more signal, called active from +8 up or from −8 down
# [13] = viability profiling in MM1S myeloma cells – cell-based, resazurin fluorescence, basal, 24 h, PK04 Diversity Set, profiling panel (AID 1174); settings: higher = more signal, called active from +8 up or from −8 down; further: test concentration not given here
# [14] = biological target: Dihydroorotate dehydrogenase (quinone), mitochondrial (Plasmodium falciparum (isolate 3D7)) (UniProt Q08210); assay: inhibition of P. falciparum DHODH – biochemical, C-terminal His tag, absorbance 600 nm, primary screen (AID 1175); settings: PfDHODH enzyme, DCIP absorbance 600 nm; higher = more signal, called active from +8 up or from −8 down;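 further: recombinant parasite enzyme with a five histidine tag at its C terminus; test concentration not given here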
# Dihydroorotate dehydrogenase (quinone), mitochondrial (Plasmodium falciparum (isolate 3D7)), sequence (Q08210 whole entry, looked up): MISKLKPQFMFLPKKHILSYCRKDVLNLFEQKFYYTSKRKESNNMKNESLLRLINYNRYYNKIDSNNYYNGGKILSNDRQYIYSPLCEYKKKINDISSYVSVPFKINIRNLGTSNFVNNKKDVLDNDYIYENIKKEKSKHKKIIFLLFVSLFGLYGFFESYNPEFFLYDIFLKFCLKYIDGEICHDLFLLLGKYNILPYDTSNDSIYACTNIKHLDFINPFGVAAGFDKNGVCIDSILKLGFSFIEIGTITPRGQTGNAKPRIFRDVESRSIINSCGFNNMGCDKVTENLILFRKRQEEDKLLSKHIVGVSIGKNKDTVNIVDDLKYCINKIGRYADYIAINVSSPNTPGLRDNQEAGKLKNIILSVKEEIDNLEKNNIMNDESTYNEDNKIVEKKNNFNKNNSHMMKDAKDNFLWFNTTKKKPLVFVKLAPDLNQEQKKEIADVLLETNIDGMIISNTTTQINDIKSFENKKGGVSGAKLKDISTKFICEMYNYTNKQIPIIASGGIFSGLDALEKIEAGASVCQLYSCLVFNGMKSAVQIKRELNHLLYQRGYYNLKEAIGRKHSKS
# [15] = inhibition of PAO1 biofilm formation – strain PAO1, LB-PBS medium, absorbance 600 nm, primary screen (AID 1176); further: test concentration not given here; settings: P. aeruginosa PAO1 growth/biofilm, A600, 12 h; higher = more signal
# [16] = growth modulation of vineyard yeast isolate – strain RM11-1a, OD600, basal, 24 h, primary screen (AID 1177);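 further: cultures grown under basal conditions with no added stressor; test concentration not given here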; settings: S. cerevisiae RM11-1a growth, OD600, 24 h; higher = more signal, called active from +8 up or from −8 down
# [17] = growth of efflux-deficient E. coli DRC39 – strain DRC39, OD650, 24 h, E. coli filamentation inducers, primary screen (AID 1178);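 further: growth measured as culture turbidity by optical density at 650 nm; test concentration not given here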; settings: E. coli DRC39 acrAB, higher = more signal, called active from +8 up or from −8 down
# [18] = growth of efflux-deficient E. coli DRC39 – strain DRC39, OD650, 48 h, E. coli filamentation inducers, primary screen (AID 1179);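 further: screen aims at cell division blockers that make cells filament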; settings: E. coli DRC39 delta-acrAB growth, higher = more signal, called active from +8 up or from −8 down
# [19] = viability profiling in RPMI8226 myeloma cells – cell-based, resazurin fluorescence, basal, 24 h, PK04 Diversity Set, profiling panel (AID 1180); settings: higher = more signal;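 further: RPMI8826 multiple myeloma cell line at 5000 cells per well; test concentration not given here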
# [20] = biological target: E3 ubiquitin-protein ligase XIAP (Homo sapiens) (UniProt P98170); assay: small molecules binding XIAP protein – biophysical, small-molecule microarray, fluorescence 635 nm, primary screen (AID 1181); settings: higher = more signal;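 further: score merges 667 nm emission and signal to noise over triplicate slides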
# E3 ubiquitin-protein ligase XIAP (Homo sapiens), sequence (P98170 whole entry, looked up): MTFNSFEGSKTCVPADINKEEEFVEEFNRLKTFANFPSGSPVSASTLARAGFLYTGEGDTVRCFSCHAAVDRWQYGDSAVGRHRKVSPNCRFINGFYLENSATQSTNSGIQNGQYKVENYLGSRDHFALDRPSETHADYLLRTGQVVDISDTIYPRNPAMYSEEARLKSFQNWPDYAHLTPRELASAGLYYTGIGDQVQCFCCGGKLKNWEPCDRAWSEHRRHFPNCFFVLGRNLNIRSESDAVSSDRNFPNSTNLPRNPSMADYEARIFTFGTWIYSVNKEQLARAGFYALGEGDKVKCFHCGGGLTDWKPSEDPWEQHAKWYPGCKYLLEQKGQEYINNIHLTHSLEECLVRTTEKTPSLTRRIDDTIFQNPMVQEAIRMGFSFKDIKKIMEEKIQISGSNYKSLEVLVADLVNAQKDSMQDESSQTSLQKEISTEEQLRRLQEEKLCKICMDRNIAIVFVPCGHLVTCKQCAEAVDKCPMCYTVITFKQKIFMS
SMILES,z-score [1],z-score [2],z-score [3],z-score [4],z-score [5],z-score [6],z-score [7],z-score [8],z-score [9],z-score [10],z-score [11],z-score [12],z-score [13],composite z-score [14],z-score [15],z-score [16],z-score [17],z-score [18],z-score [19],composite z-score [20]
CO[C@H]1COC(=O)CC=C[C@H](C)COC(=O)[C@@H](C)NC(=O)CC=C[C@@H]1C,-0.752,0.197,-1.46,0.735,-1.5,0.187,-0.546 (inactive),-0.111,-0.609,0.0702 (inactive),-0.251,-0.695 (inactive),1.31 (inactive),-0.412 (inactive),-0.16 (inactive),-0.652 (inactive),0.33 (inactive),-1.21 (inactive),0.961,0.0297
CCN1C(=O)[C@H]2[C@H]3[C@H](O)[C@H](O)CC(=NOC[C@H]4O[C@H](c5ccccc5)C=C[C@@H]4Oc4ccc(OC)cc4)[C@@H]3CC[C@H]2C1=O,0.964,-0.471,0.644,-1.98,-2.23,-0.627,0.0264 (inactive),-1.24,-0.409,-0.531 (inactive),-0.985,-0.933 (inactive),-0.641 (inactive),-0.953 (inactive),0.241 (inactive),0.635 (inactive),0.602 (inactive),0.923 (inactive),-1.04,0.0617
COC(=O)[C@H](C)NC(=O)CCC1CC(OC(=O)NCc2ccc3c(c2)OCO3)CC2(CCCC(COC(=O)NCc3cccc(C(F)(F)F)c3)O2)O1 (stereo not given in full),-0.828,-0.0811,-1.55,-2.05,0.442,-1.44,-0.123 (inactive),0.619,-0.213,0.0249 (inactive),-0.443,-0.817 (inactive),0.374 (inactive),-0.303 (inactive),0.484 (inactive),-0.476 (inactive),0.298 (inactive),0.079 (inactive),0.459,0.0566
CC(C)=CCCC(C)=CCON=C1C[C@@H](O)[C@@H](O)[C@@H]2[C@@H]3C(=O)N(C(C)(C)C)C(=O)[C@@H]3CC[C@@H]12,0.0392,0.523,0.121,-1.09,-0.562,-0.279,-0.365 (inactive),-0.231,0.947,-1.03 (inactive),-0.976,-0.0139 (inactive),0.408 (inactive),0.661 (inactive),1.23 (inactive),-0.0348 (inactive),-0.106 (inactive),-1.26 (inactive),-0.11,-0.172
CO[C@@H]1COC(=O)[C@@H](C)COC(=O)[C@@H](C)NC(=O)CC=C[C@@H]1C,-0.448,1.25,-1.45,-0.539,-1.86,0.2,-0.189 (inactive),0.0701,-1.48,0.512 (inactive),-0.373,-0.792 (inactive),1.2 (inactive),-4.92 (inactive),-0.136 (inactive),-1.99 (inactive),-0.98 (inactive),-1.13 (inactive),0.635,-0.271
COC(=O)[C@@H]1CC[C@@H](C)[C@H](c2ccc(Br)cc2)N1,0.376,0.931,0.232,-0.749,0.628,0.307,-0.00943 (inactive),0.273,1.23,0.316 (inactive),0.0869,-0.176 (inactive),-0.0484 (inactive),-0.275 (inactive),0.766 (inactive),-0.0446 (inactive),-0.234 (inactive),-0.0612 (inactive),0.429,0.0548
CCc1cc2c(nc1CC)CCN(CCC(C)=NO[C@@H](C)c1cn([C@H](CO)Cc3ccccc3)nn1)C2,0.669,0.367,1.8,0.73,0.18,2.44,0.254 (inactive),-0.279,-0.525,0.0367 (inactive),-0.301,-0.841 (inactive),-1.79 (inactive),-1.3 (inactive),-0.218 (inactive),0.804 (inactive),0.294 (inactive),0.67 (inactive),0.659,-0.0602
CC(CCN1CCc2nc(-c3ccccc3)c(-c3ccccc3)cc2C1)=NOC[C@@H](O)[C@H]1O[C@@H]2OC(C)(C)O[C@@H]2[C@H]1O,1.89,-0.144,1.62,-2.72,-0.676,2.55,-1.54 (inactive),-0.109,0.0398,-0.555 (inactive),-0.31,-3.84 (inactive),-1.06 (inactive),-0.897 (inactive),0.359 (inactive),-0.187 (inactive),1.39 (inactive),0.431 (inactive),-0.776,0.145
CO[C@H]1COC(=O)CC=C[C@H](C)[C@@H](OC)COC(=O)[C@H](C)COC(=O)CC=C[C@@H]1C,0.389,-0.376,1.05,0.199,-1.03,1.86,0.352 (inactive),-0.316,-0.326,-0.132 (inactive),0.531,-0.319 (inactive),0.254 (inactive),0.491 (inactive),-0.838 (inactive),0.606 (inactive),0.827 (inactive),0.0975 (inactive),-0.501,-0.256
CC1O[C@H]2C3=C(C(=O)[C@@H]4O[C@@H]4[C@H]3O)[C@@H]1C1[C@@H](C)OC=C3[C@H](O)C4O[C@@H]4C(=NOCc4ccccc4)[C@]312 (stereo not given in full),-0.434,0.145,-1.65,-3.58,-3.71,-2.66,0.435 (inactive),-0.856,-2.28,-0.989 (inactive),-1.04,-0.456 (inactive),-4.85 (inactive),0.0953 (inactive),-0.364 (inactive),0.543 (inactive),0.158 (inactive),-0.123 (inactive),-2.84,0.215
CCOC(=O)[C@H](Cc1ccccc1)NC(=O)CCC1CC(OC(=O)NCCc2ccc(F)cc2)CC2(CCCC(COC(=O)NCCc3ccc(Cl)cc3)O2)O1 (stereo not given in full),-0.648,-0.224,-0.44,-1.91,-1.94,-0.0496,-0.305 (inactive),0.158,-0.56,0.0031 (inactive),0.072,-0.0784 (inactive),0.231 (inactive),-0.161 (inactive),-0.0569 (inactive),0.809 (inactive),0.869 (inactive),0.721 (inactive),0.28,-0.0177
CC(C)C[C@H](NC(=O)CCC1CC(OC(=O)NCc2cccc3ccccc23)CC2(CCCC(COC(=O)NCc3ccccc3)O2)O1)C(=O)NCC(c1ccccc1)c1ccccc1 (stereo not given in full),-0.375,0.111,-0.429,-3.53,-0.971,-0.341,0.922 (inactive),-0.802,-0.715,0.337 (inactive),0.1,-0.245 (inactive),0.284 (inactive),-0.79 (inactive),0.851 (inactive),-0.0457 (inactive),0.64 (inactive),0.628 (inactive),0.731,-0.242
Cc1ccc(S(=O)(=O)NC(CCc2ccccc2)CC(=O)C(C)(C)C)cc1 (stereo not given),0.0378,-0.795,-0.869,0.0642,-0.156,-0.696,-0.255 (inactive),-0.201,-0.236,1.34 (inactive),0.277,-1 (inactive),-0.146 (inactive),0.0379 (inactive),0.143 (inactive),0.384 (inactive),0.628 (inactive),0.274 (inactive),0.159,-0.195
CCOC(=O)C1=NO[C@@]2(C=C(Br)C3(OCCCO3)[C@H]3O[C@H]32)C1,-0.433,0.672,0.0307,0.777,-0.468,0.448,0.139 (inactive),-0.723,0.308,-0.542 (inactive),-0.68,-0.303 (inactive),-0.227 (inactive),0.552 (inactive),0.356 (inactive),0.227 (inactive),0.58 (inactive),0.643 (inactive),-0.249,0.0657
COC(=O)[C@@H]1CC[C@H](C)[C@@H](c2ccc(C)cc2)N1C(=O)c1ccc(C=NO[C@@H](C)c2cn([C@H](CO)Cc3ccccc3)nn2)cc1,0.724,-0.412,-0.759,-1.41,-1.92,-0.86,0.0596 (inactive),-0.946,-0.901,-0.392 (inactive),-1.27,-0.476 (inactive),-1.93 (inactive),-1.41 (inactive),0.171 (inactive),1.35 (inactive),0.836 (inactive),0.161 (inactive),-1.16,-0.102
CCOC(=O)[C@H](Cc1ccccc1)NC(=O)CCC1CC(OC(=O)NCCc2ccc(F)cc2)CC2(CCCC(COC(=O)NCC3CCCCC3)O2)O1 (stereo not given in full),1.35,-0.78,0.901,-3.14,0.219,0.809,0.367 (inactive),-0.0221,-1.29,0.384 (inactive),0.211,-0.362 (inactive),0.368 (inactive),-0.189 (inactive),0.781 (inactive),0.869 (inactive),0.828 (inactive),1.21 (inactive),0.772,-0.0009
CCN1C(=O)[C@H]2[C@H]3[C@H](O)[C@H](O)CC(=NNC(=O)OCc4ccc(OC)cc4)[C@@H]3CC[C@H]2C1=O,-0.241,-0.0397,-0.112,0.0505,-0.788,-0.586,-0.66 (inactive),-0.232,-0.0402,0.247 (inactive),-0.295,0.303 (inactive),-0.938 (inactive),-0.367 (inactive),-0.708 (inactive),-1.33 (inactive),-0.154 (inactive),-0.0457 (inactive),-0.381,-0.0416
